Common to all, as to assay: DAPPL (digital affinity profiling via proximity ligation, sequencing); 10 mM Tris-HCl pH 7.5, 50 mM NaCl, 1 mM DTT, 4% glycerol, room temperature, 30 min; GST-TFs on glutathione beads, 16-mer random dsDNA library, 0.1% formaldehyde crosslink after washing; high values mean tight binding
In test [1] the target is T1, FLI1 (Homo sapiens, UniProt Q01543 1-452).
T1 sequence: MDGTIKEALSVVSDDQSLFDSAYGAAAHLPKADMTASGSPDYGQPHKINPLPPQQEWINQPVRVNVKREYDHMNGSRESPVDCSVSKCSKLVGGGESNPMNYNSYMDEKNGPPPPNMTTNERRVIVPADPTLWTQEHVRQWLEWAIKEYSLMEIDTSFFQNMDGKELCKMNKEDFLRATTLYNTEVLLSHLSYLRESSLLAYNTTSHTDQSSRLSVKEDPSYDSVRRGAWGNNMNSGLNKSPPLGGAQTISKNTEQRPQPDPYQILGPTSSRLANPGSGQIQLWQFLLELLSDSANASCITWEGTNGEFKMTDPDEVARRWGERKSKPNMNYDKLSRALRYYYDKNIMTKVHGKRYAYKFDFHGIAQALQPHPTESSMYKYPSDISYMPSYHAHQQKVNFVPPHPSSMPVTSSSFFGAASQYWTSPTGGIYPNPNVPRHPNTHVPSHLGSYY
The following applies: protein: recombinant; tags: N-terminal GST; dsDNA, one strand shown. The essentials:
(§1)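 After expression in yeast as GST fusions, human transcription factors were bound to glutathione beads, DNA-barcoded and mixed with a tag-only sample. The pools were incubated with 200 nmole of a 16-mer random double-stranded DNA library in Tris/NaCl/DTT/glycerol buffer (30 min, room temperature), washed and crosslinked with 0.1% formaldehyde. Proximity ligation with BsaI/T4 ligase ran for 1 h at 37 °C, before PCR amplification and sequencing on an Illumina NextSeq500. Binding signal is a hexamer's read frequency for a factor divided by its frequency for the tag-only sample.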

The target in test [2] is T2, ELK1 (Homo sapiens, UniProt P19419 1-428).
T2 sequence: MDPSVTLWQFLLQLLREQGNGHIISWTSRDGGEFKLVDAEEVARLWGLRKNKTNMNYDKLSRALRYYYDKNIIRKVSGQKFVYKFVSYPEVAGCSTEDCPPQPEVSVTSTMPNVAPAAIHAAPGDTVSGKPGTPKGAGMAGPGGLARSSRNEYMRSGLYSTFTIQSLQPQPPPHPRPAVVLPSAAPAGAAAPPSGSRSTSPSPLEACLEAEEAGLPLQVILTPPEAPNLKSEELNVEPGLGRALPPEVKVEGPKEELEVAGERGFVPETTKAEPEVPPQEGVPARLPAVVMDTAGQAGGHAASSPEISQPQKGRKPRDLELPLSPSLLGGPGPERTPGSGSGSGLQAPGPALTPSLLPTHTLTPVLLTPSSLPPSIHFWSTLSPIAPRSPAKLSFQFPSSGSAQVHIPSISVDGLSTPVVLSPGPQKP
The following applies: protein: recombinant; tags: N-terminal GST; dsDNA, one strand shown. The essentials: as §1

For test [3], the target named is T3, GABPA (Homo sapiens, UniProt Q06546 1-454).
T3 sequence: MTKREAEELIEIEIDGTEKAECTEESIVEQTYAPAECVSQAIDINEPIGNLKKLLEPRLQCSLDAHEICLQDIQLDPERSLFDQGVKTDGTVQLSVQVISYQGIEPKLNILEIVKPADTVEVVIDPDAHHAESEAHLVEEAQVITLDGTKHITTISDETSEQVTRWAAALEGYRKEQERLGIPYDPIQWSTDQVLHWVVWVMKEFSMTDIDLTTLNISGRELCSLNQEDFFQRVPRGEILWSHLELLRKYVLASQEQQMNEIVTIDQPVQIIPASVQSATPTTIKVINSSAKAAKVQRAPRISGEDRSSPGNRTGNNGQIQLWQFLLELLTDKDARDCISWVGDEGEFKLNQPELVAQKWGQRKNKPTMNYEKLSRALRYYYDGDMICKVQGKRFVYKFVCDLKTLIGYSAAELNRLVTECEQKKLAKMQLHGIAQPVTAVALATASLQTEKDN
The following applies: protein: recombinant; tags: N-terminal GST; dsDNA, one strand shown. In short, it runs like this:
as §1

The target in test [4] is T4, ERG (Homo sapiens, UniProt P11308 1-479).
T4 sequence: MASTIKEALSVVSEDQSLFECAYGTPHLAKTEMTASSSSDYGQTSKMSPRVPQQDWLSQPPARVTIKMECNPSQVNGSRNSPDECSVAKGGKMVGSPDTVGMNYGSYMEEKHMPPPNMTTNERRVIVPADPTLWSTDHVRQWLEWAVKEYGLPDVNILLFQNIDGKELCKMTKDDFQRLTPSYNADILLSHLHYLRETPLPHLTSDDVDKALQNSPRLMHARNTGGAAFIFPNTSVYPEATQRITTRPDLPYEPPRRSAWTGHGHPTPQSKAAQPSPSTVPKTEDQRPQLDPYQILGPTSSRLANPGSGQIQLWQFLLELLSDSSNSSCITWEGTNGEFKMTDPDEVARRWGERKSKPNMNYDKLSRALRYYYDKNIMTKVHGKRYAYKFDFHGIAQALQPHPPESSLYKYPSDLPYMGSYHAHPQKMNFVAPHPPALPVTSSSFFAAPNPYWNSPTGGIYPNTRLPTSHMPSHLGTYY
Particulars: protein: recombinant; tags: N-terminal GST; dsDNA, one strand shown. In short, it runs like this:
as §1

Test [5] addresses ELF1 (Homo sapiens, UniProt P32519 1-619). Particulars: protein: recombinant; tags: N-terminal GST; dsDNA, one strand shown. The essentials: as §1
For test [6], the target named is T5, EHF (Homo sapiens, UniProt Q9NZC4 1-300).
T5 sequence: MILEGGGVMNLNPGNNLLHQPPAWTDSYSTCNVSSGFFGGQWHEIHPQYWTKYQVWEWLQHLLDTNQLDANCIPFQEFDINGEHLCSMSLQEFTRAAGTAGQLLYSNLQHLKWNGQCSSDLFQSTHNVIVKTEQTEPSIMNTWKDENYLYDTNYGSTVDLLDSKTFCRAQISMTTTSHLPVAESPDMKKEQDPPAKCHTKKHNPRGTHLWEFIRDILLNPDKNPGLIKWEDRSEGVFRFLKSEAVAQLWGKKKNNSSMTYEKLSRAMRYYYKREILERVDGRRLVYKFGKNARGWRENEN
Particulars: protein: recombinant; tags: N-terminal GST; dsDNA, one strand shown. In short, it runs like this:
as §1

Test [7] deals with SPI1 (Homo sapiens, UniProt P17947 1-270). Particulars: protein: recombinant; tags: N-terminal GST; dsDNA, one strand shown. In short, it runs like this: as §1
The target in test [8] is SPIB (Homo sapiens, UniProt Q01892 1-262). Particulars: protein: recombinant; tags: N-terminal GST; dsDNA, one strand shown. In short, it runs like this: as §1
Sequence of SPIB (Q01892 whole entry): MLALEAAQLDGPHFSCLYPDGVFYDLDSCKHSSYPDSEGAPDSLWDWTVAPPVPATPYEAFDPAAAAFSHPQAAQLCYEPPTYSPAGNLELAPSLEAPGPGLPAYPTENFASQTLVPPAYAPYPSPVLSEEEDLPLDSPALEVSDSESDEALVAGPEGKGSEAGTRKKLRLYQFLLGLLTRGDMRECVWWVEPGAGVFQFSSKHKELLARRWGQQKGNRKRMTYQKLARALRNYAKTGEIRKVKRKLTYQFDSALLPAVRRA
For test [9], the target named is T6, ELK3 (Homo sapiens, UniProt P41970 1-407).
T6 sequence: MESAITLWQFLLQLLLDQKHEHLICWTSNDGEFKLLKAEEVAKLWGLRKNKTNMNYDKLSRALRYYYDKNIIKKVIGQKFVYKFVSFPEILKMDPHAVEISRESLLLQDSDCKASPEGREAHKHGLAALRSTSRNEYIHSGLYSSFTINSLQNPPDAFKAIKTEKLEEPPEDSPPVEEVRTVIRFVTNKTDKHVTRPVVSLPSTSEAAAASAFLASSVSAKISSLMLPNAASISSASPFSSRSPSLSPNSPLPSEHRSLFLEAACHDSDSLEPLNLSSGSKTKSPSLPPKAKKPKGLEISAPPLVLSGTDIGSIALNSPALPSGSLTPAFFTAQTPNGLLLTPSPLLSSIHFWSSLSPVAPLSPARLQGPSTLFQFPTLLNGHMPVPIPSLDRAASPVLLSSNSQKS
The following applies: protein: recombinant; tags: N-terminal GST; dsDNA, one strand shown. The essentials: as §1

Test [10] concerns the target T7, FEV (Homo sapiens, UniProt Q99581 1-238).
T7 sequence: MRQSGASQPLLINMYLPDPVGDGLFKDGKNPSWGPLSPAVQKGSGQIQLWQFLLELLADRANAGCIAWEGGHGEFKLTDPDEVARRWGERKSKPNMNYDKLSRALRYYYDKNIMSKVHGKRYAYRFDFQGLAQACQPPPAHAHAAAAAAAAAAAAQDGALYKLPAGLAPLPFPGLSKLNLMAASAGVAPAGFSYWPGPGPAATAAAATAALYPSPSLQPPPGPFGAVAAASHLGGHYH
The following applies: protein: recombinant; tags: N-terminal GST; dsDNA, one strand shown. The essentials: as §1

For test [11], the target named is ETV5 (Homo sapiens, UniProt P41161 1-510). Particulars: protein: recombinant; tags: N-terminal GST; dsDNA, one strand shown. In short, it runs like this:
as §1

In test [12] the target is HSF1 (Homo sapiens, UniProt Q00613 1-529). Particulars: protein: recombinant; tags: N-terminal GST; chain copies: 3; dsDNA, one strand shown. In short, it runs like this:
as §1

Test [13] addresses T8, SPIC (Homo sapiens, UniProt Q8N5J4 1-248).
T8 sequence: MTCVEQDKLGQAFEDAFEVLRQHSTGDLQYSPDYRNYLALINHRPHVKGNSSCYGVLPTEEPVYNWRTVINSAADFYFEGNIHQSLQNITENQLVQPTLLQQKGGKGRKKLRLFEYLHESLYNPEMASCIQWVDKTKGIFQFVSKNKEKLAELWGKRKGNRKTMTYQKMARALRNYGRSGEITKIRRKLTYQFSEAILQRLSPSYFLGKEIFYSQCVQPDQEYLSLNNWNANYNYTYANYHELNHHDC
The following applies: protein: recombinant; tags: N-terminal GST; dsDNA, one strand shown. In short, it runs like this: as §1

The target of test [14] is ELF4 (Homo sapiens, UniProt Q99607 1-663). The following applies: protein: recombinant; tags: N-terminal GST; dsDNA, one strand shown. In short, it runs like this:
as §1

Test [15] has as its target T9, ELK4 (Homo sapiens, UniProt P28324-2 1-405).
T9 sequence: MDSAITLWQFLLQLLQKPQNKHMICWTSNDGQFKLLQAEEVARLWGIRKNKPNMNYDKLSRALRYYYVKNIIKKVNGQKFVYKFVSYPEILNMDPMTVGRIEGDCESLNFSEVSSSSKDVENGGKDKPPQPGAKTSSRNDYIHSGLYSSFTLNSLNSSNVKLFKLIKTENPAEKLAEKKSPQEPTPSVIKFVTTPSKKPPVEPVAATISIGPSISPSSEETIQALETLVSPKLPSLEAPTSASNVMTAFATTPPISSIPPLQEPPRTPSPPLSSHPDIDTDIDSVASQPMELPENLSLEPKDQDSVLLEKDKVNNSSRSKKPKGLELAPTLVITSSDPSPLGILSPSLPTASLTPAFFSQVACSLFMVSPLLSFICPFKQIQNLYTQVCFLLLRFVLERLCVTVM
Particulars: protein: recombinant; tags: N-terminal GST; dsDNA, one strand shown. In short, it runs like this:
as §1

Test [16] deals with T10, ETV2 (Homo sapiens, UniProt O00321 1-342).
T10 sequence: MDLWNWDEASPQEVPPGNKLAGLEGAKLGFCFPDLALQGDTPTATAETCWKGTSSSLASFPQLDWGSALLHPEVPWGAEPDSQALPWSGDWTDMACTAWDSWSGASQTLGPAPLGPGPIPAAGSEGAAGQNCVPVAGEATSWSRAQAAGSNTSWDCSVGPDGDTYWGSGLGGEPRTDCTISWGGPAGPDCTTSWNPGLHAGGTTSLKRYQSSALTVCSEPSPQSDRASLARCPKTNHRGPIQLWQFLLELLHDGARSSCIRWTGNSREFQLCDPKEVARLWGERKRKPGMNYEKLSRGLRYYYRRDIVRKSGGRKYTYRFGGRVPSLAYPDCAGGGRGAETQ
The following applies: protein: recombinant; tags: N-terminal GST; dsDNA, one strand shown. In short, it runs like this: as §1

Test [17] has as its target T11, ELF3 (Homo sapiens, UniProt P78545 1-371).
T11 sequence: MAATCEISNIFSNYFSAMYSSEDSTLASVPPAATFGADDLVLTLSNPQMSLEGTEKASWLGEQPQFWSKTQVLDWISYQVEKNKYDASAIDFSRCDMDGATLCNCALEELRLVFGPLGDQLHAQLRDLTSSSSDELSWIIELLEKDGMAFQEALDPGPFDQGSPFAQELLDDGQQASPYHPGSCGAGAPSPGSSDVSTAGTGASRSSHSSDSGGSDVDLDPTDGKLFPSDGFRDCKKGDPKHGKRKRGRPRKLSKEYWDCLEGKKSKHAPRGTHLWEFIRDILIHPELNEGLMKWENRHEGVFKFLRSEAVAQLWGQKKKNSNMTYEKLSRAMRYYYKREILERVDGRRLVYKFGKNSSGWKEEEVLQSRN
Particulars: protein: recombinant; tags: N-terminal GST; dsDNA, one strand shown. In short, it runs like this: as §1

Test [18] concerns the target CRX (Homo sapiens, UniProt O43186 1-299). Particulars: protein: recombinant; tags: N-terminal GST; dsDNA, one strand shown. The essentials:
as §1

The target of test [19] is ETV1 (Homo sapiens, UniProt P50549 1-477). Particulars: protein: recombinant; tags: N-terminal GST; dsDNA, one strand shown. In short, it runs like this: as §1
Sequence of ETV1 (P50549 whole entry): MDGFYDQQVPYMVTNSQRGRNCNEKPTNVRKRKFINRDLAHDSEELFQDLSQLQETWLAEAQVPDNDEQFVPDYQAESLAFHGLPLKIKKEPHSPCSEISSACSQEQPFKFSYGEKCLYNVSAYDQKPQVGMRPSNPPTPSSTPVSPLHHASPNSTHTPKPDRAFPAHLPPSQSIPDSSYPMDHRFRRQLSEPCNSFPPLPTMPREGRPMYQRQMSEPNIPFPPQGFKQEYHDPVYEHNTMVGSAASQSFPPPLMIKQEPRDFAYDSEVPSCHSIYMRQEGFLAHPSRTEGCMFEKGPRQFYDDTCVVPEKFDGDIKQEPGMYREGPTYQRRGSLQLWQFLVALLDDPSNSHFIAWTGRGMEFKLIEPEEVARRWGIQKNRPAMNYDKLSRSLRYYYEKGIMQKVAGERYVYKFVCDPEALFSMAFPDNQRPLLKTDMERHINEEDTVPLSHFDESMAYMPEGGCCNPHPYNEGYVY

Sequence of ELF4 (Q99607 whole entry): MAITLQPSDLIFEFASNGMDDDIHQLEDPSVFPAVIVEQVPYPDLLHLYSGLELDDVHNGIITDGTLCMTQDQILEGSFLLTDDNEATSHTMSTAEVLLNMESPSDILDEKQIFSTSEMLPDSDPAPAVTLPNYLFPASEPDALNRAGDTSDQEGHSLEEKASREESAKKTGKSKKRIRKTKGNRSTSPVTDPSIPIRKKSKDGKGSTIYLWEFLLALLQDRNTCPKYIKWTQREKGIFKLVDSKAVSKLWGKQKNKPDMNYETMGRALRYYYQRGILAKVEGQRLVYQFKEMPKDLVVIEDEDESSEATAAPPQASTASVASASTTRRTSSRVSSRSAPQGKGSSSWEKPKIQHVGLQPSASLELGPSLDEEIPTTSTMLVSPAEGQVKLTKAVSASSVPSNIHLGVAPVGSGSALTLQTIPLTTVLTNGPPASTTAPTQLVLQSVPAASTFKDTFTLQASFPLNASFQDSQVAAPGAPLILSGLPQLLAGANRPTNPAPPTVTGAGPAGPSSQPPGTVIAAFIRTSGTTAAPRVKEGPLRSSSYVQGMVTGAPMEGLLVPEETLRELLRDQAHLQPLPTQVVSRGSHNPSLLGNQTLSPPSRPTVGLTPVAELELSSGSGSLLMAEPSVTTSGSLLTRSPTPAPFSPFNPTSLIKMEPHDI
Sequence of HSF1 (Q00613 whole entry): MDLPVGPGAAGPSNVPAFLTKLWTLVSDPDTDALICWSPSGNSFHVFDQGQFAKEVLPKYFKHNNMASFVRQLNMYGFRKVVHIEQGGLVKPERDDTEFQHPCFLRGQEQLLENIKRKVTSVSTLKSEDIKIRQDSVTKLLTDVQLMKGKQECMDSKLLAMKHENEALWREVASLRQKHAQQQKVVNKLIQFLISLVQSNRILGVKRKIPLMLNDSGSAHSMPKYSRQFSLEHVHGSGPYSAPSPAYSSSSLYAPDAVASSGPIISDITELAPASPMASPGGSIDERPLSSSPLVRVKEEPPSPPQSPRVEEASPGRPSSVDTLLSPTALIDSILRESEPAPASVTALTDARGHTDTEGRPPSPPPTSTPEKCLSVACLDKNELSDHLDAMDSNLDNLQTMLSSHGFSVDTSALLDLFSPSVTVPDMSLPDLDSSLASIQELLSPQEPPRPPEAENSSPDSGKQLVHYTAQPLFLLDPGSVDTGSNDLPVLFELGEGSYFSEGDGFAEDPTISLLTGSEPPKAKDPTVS
Sequence of ETV5 (P41161 whole entry): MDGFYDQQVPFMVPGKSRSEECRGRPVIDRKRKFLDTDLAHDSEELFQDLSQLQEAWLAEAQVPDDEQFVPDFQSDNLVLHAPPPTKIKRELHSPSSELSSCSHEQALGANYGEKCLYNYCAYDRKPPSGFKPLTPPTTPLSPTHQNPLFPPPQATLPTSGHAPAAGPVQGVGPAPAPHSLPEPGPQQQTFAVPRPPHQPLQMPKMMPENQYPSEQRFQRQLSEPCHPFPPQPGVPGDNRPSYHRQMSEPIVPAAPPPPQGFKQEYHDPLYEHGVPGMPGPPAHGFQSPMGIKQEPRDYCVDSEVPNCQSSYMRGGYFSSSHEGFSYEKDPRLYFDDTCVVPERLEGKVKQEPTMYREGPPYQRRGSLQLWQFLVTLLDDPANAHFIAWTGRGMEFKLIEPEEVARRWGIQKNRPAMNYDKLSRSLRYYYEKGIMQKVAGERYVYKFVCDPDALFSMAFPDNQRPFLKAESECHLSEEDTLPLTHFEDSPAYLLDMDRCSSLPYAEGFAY
Sequence of CRX (O43186 whole entry): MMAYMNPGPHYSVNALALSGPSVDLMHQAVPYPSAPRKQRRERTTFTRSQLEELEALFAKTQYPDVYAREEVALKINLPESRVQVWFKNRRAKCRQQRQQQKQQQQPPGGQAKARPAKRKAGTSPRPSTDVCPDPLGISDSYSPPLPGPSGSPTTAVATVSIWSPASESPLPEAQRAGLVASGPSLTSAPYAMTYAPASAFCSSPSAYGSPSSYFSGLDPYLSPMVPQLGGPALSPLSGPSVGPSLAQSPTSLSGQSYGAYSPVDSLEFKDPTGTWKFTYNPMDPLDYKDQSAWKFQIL
Sequence of ELF1 (P32519 whole entry): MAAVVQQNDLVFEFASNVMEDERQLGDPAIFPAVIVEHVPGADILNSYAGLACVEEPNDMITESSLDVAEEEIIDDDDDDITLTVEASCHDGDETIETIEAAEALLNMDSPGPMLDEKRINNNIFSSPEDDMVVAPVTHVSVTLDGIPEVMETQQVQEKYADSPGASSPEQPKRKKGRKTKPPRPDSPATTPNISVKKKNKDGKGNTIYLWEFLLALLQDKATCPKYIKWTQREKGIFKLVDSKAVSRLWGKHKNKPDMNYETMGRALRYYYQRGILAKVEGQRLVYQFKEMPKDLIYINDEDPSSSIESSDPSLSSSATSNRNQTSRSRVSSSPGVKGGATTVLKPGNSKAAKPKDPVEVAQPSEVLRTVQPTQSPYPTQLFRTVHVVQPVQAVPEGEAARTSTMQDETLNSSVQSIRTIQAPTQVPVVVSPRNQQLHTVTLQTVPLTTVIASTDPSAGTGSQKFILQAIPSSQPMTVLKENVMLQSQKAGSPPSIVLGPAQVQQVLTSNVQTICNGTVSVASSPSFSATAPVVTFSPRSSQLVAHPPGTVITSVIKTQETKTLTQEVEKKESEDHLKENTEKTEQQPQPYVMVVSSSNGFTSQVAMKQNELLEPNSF

As to GGTTTA, the binding signal in [1] was 1.12 fold enrichment (6-mer frequency, TF over GST control); in test [2] it was 1.01 fold enrichment (6-mer frequency, TF over GST control); in test [3], 1.05 fold enrichment (6-mer frequency, TF over GST control); in test [4] it was 1.1 fold enrichment (6-mer frequency, TF over GST control); in test [5] it was 1.02 fold enrichment (6-mer frequency, TF over GST control); in test [6] it was 1.08 fold enrichment (6-mer frequency, TF over GST control). The binding signal in [7] was 1.09 fold enrichment (6-mer frequency, TF over GST control); in [8], 1.05 fold enrichment (6-mer frequency, TF over GST control); in test [9], 1.07 fold enrichment (6-mer frequency, TF over GST control); in test [10], 1.05 fold enrichment (6-mer frequency, TF over GST control); in [11], 1.06 fold enrichment (6-mer frequency, TF over GST control); in test [12], 1.29 fold enrichment (6-mer frequency, TF over GST control). Also, the binding signal was 1.13 fold enrichment (6-mer frequency, TF over GST control) in [13]; 1.06 fold enrichment (6-mer frequency, TF over GST control) in test [14]; 1.13 fold enrichment (6-mer frequency, TF over GST control) in [15]; 1.15 fold enrichment (6-mer frequency, TF over GST control) in test [16]; 1.13 fold enrichment (6-mer frequency, TF over GST control) in test [17]; 1.66 fold enrichment (6-mer frequency, TF over GST control) in test [18]. In test [19], the binding signal was 1.05 fold enrichment (6-mer frequency, TF over GST control).
